VDR inhibitor – Inhibitors of the vitamin D receptor (VDR): qHTS. Potency, µM, inactives show max response, negative = inhibition, most hits filed as inhibitors. VDR-SRC2-3 peptide fluorescence polarization, 2 h. actives 0.93% (n = 400,000). Vitamin D3 receptor (Homo sapiens), P11473. AID 504847, 2011; also: potency is read from the fitted curve at half-maximal effect; % is scaled to controls: 0 for no effect and ±100 for the full control effect
Target sequence (P11473 whole entry, looked up): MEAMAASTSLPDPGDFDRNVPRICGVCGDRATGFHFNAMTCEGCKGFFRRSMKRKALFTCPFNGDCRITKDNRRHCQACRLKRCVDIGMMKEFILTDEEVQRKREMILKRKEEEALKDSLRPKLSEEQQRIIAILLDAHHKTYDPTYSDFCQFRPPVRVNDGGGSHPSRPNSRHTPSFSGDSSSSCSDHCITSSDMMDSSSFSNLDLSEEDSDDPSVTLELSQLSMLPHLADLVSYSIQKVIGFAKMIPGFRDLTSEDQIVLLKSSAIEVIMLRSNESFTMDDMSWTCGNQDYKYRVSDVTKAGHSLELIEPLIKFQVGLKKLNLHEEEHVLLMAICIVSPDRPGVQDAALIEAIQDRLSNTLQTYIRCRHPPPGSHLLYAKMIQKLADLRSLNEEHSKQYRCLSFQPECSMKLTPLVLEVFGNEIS
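Compounds are added to VDR with labelled SRC2-3 coactivator peptide and held 2 h at room temperature. Inhibition of the VDR–peptide interaction is then read as a change in fluorescence polarization.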
PTAP TSG101 blk – qHTS Assay for Iinhibitors of HIV-1 Budding by Blocking the Interaction of PTAP/TSG101; Tumor susceptibility gene 101 protein (Homo sapiens), Q99816; Fluorescence polarization, FITC-PTAP peptide / Tsg101 binding; Potency, µM (doses to about 115 µM), without a hit: at the top dose activity change, negative = inhibition, hits mostly inhibitors; 340,000 tested, under 10 active; AID 493005, 2010; active = well fitted inhibition curve with a large enough effect in the main read-out, with a control signal flat, not every such curve was filed as active; inconclusive = small, poorly fitted or top-dose-only effect, or effect the other way, or a change in a side signal; inactive = no such curve, though single readings can be large or run the other way; also: potency is read from the fitted curve at half-maximal effect; % of control where 0% means no effect
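Compounds were pin-transferred onto Tsg101 binding domain (10 uM final) in HEPES pH 7.5 buffer, then FITC-PTAP peptide was added at 50 nM final. After 20 min at RT, polarization reported peptide displacement across a qHTS concentration series.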
PLK1 PBD inh – qHTS for Inhibitors of PLK1-PDB (polo-like kinase 1 - polo-box domain): Primary Screen; Serine/threonine-protein kinase PLK1 (Homo sapiens), P53350; Plk1 PBD binding of FITC phosphopeptide, fluorescence polarization; AID 720504, 2013; Potency, µM, without a hit: max response, negative = inhibition, usual class: inhibitors; actives 2.8% (n = 360,000); also: potency is read from the fitted curve at half-maximal effect; series mostly up to about 57 µM; % is scaled to controls: 0 for no effect and ±100 for the full control effect; nearly all actives have a fitted effect of over 65% in size
TSHR antag – Antagonists of the Thyroid Stimulating Hormone Receptor: HTS campaign. Thyrotropin receptor (Homo sapiens), P16473. TSHR-expressing cells, TSH-stimulated cAMP HTRF, 2 h; stronger effect = lower value. activity change, negative = inhibition, % at 11.5 µM. actives 0.2% (n = 330,000). AID 504810, 2011;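 active = activity change below a set negative limit, meaning inhibition stronger than a set level, cut at about -70% in these data; inconclusive = activity change between two set negative limits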; also: % is scaled to controls: 0 for no effect and ±100 for the full control effect
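TSHR-expressing cells were treated with compounds, then stimulated with TSH at EC80 (4nM final) for 2 hours at 37 deg C. Cellular cAMP was measured by HTRF competition between lysate cAMP and cAMP-d2 for a cryptate-labelled anti-cAMP antibody.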
uPA generation – qHTS for Inhibitors of Cell Surface uPA Generation. Potency, µM (doses to about 38.3 µM), inactives show at the top dose activity change, negative = inhibition, hits mostly inhibitors. AID 540303, 2011. actives 0.31% (n = 330,000). cell surface uPA generation assay, qHTS; active = well fitted inhibition curve with a large enough effect; inconclusive = small, poorly fitted or top-dose-only effect; inactive = no such curve, though single readings can be large or run the other way; tested in mouse RAW 264.7 cells; also: potency is read from the fitted curve at half-maximal effect; % is scaled to controls: 0 for no effect and ±100 for the full control effect; nearly all actives have a fitted effect of over 55% in size
* hit, by the source's call; ? = inconclusive; . = not tested or not shown. Compounds with a hit are over-represented: about 3.1% of the library has one in this group of screens. Unless noted, calls follow the shape of the dose curve; as a rule, active = well fitted curve in the direction sought with a large enough effect; inconclusive = small, poorly fitted or top-dose-only effect, or another doubt; inactive = no such curve, though single readings can be large; an effect the other way counts as inactive or inconclusive.

SMILES	VDR inhibitor	PTAP TSG101 blk	PLK1 PBD inh	TSHR antag	uPA generation
Cc1ccc(-n2nnnc2SCC(=O)N2CCN(C(=O)c3ccco3)CC2)c(C)c1	-1%	-4%	-7%	0	-3%
COc1cc(NC(=O)C(C)C)ccc1NC(=O)c1cc2ccccc2o1	1%	-2%	-11%	-9	14µM*
O=C(/C=C/c1ccc(Cl)cc1)NC(=S)Nc1ccc(N2CCOCC2)c(Cl)c1	-7%	-1%	19µM*	-6	-13%
Cc1cc(C)n2c(SCC(=O)Nc3ccc(F)cc3)nnc2n1	?	-1%	21µM*	29	-10%
CNc1nc(-c2ccccc2C)nc2ccccc12	45µM*	.	.	.	.
Cc1cc(C)c(-n2[nH]nnc2=S)c(C)c1	-22%	1%	30µM*	1	7%
CC(=O)c1cccc(NC(=O)C2CCN(c3nnc(-n4cccc4)s3)CC2)c1	-1%	.	.	.	.
O=C(CCC1CCCN(C(=O)C2CCCC2)C1)NCc1ccc(F)c(F)c1 (centres undefined)	7%	-4%	-6%	15	-10%
Cc1nnc(SCC2=C(C(=O)O)N3C(=O)C(NC(=O)COc4ccccc4)C3SC2)s1 (centres undefined)	?	-7%	19µM*	-6	4%
C#Cc1ccc2c(c1)COc1c3ccccc3nn1-2	-7%	.	3%	.	13µM*
O=C1CNC(=O)/C1=C/c1ccc(Br)cc1	5%	-8%	7.5µM*	2	1%
O=C(CSc1nc2c([nH]c3ccccc32)c(=O)n1-c1ccccc1)Nc1ccc2c(c1)OCO2	2%	.	.	.	.
CNC(=O)C[C@H]1C(=O)N(c2ccc(Br)cc2)C[C@@H]1CSC	.	.	7%	.	.
COc1ccc(C2=NOC(C(=O)NCc3ccccc3)C2)cc1 (centres undefined)	-19%	-3%	27µM*	16	.
COc1cccc(-n2c(C)cc(/C=C3/C(=N)N4C(=NC3=O)SN=C4S(C)(=O)=O)c2C)c1	-19%	1%	19µM*	-18	6%
CCOc1ccc(/C=C/C(=O)c2cccs2)cc1	22µM*	.	.	.	.
CCOC(=O)CSc1nnc(CNc2ccc(Cl)cc2)n1Cc1ccccc1	-8%	-5%	-5%	-12	1%
Cc1nc(C)c(C(=O)NCc2ccccc2Cl)o1	-28%	1%	21µM*	7	.
CCCCN(C(=O)c1ccc(-c2ccc(Cl)cc2)o1)c1c(N)n(CCCC)c(=O)[nH]c1=O	71µM*	-1%	-20%	-2	?
O=C1C2C3C=CC(C3)C2C(=O)N1CCc1ccccc1 (centres undefined)	-6%	-6%	-1%	-18	12%
Fc1ccc(-c2ccnc(=S)[nH]2)cc1	?	1%	9.5µM*	6	10%
CCC1Nc2ncnc(N3CCN(c4ccccc4)CC3)c2N(Cc2ccc(OC)cc2)C1=O (centres undefined)	20%	-5%	-7%	-23	-7%
COc1ccc(C2NC(=O)c3ccccc3N2)cc1OC (centres undefined)	2%	-3%	-7%	4	1%
COc1ccc2c(c1)C1OCCC1C(c1ccco1)N2 (centres undefined)	8%	-15%	-27%	.	2.5µM*
Cc1ccc(CN2CCN(c3cccc4[nH]ccc34)CC2)cc1	-12%	-11%	-8%	-11	-5%
Cc1cccc(CNc2ncnc3ccc(-c4cccc(NS(C)(=O)=O)c4)cc23)c1	-7%	.	.	.	.
S=C(NCc1ccco1)Nc1ccc(N2CCOCC2)cc1	?	-5%	27µM*	10	-2%
CCN(CC)c1ccc2cc(-c3nc(-c4ccccc4)no3)c(=O)oc2c1	6%	.	.	.	.
